According to PubChem BioAssay:
The source made the active and inactive calls. Unless noted, no rule for the calls is given here.

Experiments:
[1] = anti-His antibody binders, primary screen, artefact control for SMM control protein annotation, biochemical, small-molecule microarray, 635 nm fluorescence (AID 1128); conditions: anti-His Alexa647 antibody binding, higher = more signal;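 also: score merges feature fluorescence with signal-to-noise for each printed compound spot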
[2] = system: Human papillomavirus type 1a E7 protein (residues 1-88); test: HPV1a E7 small-molecule binders, primary screen, biochemical, small-molecule microarray, residues 1-88, 635 nm (AID 1129); conditions: small-molecule microarray binding, fluorescence 635 nm; higher = more signal
[3] = molecular target: Focal adhesion kinase 1 (Homo sapiens) (UniProt Q05397); test: small-molecule microarray binders of FAK, primary screen, biochemical, 635/667 nm fluorescence, BSA, DTT (AID 1130); conditions: PTK2 binding, 635 nm fluorescence, higher = more signal;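 also: composite of spot emission at 667 nm and signal to noise over triplicate slides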
[4] = system: Fibrinogen (Alexa647-labelled); test: fibrinogen binders on compound microarrays, profiling panel, artefact control for SMM control-protein annotation, biochemical, small-molecule microarray, 635/667 nm fluorescence (AID 1131); conditions: fibrinogen-A647 binding fluorescence, higher = more signal;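 also: z-score merges 667 nm fluorescence with per-spot signal-to-noise over triplicate slides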
[5] = molecular target: Follistatin (Homo sapiens) (UniProt P19883); test: follistatin binders on small-molecule microarrays, primary screen, biochemical, small-molecule microarray, 635/667 nm fluorescence (AID 1132); conditions: FST binding, 635 nm fluorescence, higher = more signal
[6] = molecular target: Fibroblast growth factor 2 (Homo sapiens) (UniProt P09038); test: FGF2 binders on small-molecule microarrays, primary screen, biochemical, small-molecule microarray, 635/667 nm fluorescence (AID 1133); conditions: small-molecule microarray binding, FGF2, fluorescence 635/667; higher = more signal
[7] = mitochondrial membrane potential change in A549 cells, profiling panel, cell-based, JC-1 fluorescence, basal, 24 h, 100 nL (AID 1138); conditions: higher = more signal;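 also: A549 lung adenocarcinoma cells under basal conditions with no added stimulus; test concentration not given here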
Lefty1 = Lefty1 binders on small-molecule microarrays, primary screen, biochemical, small-molecule microarray, 635/667 nm fluorescence (AID 1139); conditions: small-molecule microarray binding, fluorescence 635/667; higher = more signal
[8] = system: wheat germ agglutinin (Triticum aestivum), Alexa647-labelled; test: wheat germ agglutinin binders on compound microarrays, profiling panel, artefact control for SMM control-protein annotation, biochemical, small-molecule microarray, 635/667 nm fluorescence (AID 1140); conditions: WGA-A647 binding, 635 nm fluorescence, higher = more signal;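 also: score merges 667 nm feature emission with signal to noise over triplicate slides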
[9] = molecular target: Luciferin 4-monooxygenase (Photinus pyralis) (UniProt P08659); test: firefly luciferase enzyme inhibitors, primary screen, biochemical, luminescence, purified enzyme, 2006 set (AID 1141); conditions: SteadyGlo luminescence, 30 min, higher = more signal, called active from +8 up or from −8 down;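 also: cell-free assay with purified firefly luciferase at 100 ng per well in PBS; test concentration not given here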
[10] = system: Wnt5a (protein binding on small-molecule microarray); test: Wnt5a binders on small-molecule microarray, primary screen, biophysical, 635/667 nm fluorescence (AID 1142); conditions: 635 nm fluorescence, higher = more signal;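 also: fluorescence read at 667 nm with signal to noise per printed feature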
[11] = cell viability in Huh7 cells, primary screen, cytotoxicity control for HCV replication inhibitor project, CellTiter-Glo luminescence, basal, 48 h (AID 1143); conditions: Huh7 HCV replicon, higher = more signal, called active from +8 up or from −8 down;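 also: Huh7 hepatoma cells carrying a hepatitis C replication reporter with no stimulus; test concentration not given here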
[12] = P. aeruginosa biofilm formation inhibitors, primary screen, PAO1 strain, BacTiter-Glo luminescence, LB-PBS (AID 1144); conditions: 12 h, higher = more signal
[13] = CREB reporter modulators without forskolin, primary screen, cell-based, PC12, CRE-LacZ reporter, unstimulated (AID 1145); conditions: no forskolin, luminescence, 4.5 h, higher = more signal, called active from +8 up or from −8 down
[14] = CREB reporter modulators under forskolin, primary screen, cell-based, PC12, CRE-LacZ reporter, forskolin-stimulated (AID 1146); conditions: luminescence, 4.5 h, higher = more signal, called active from +8 up or from −8 down;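 also: PC12 cells with 6xCRE LacZ reporter stimulated by forskolin 10 µM; beta-galactosidase reporter signal reflecting CREB driven transcription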
[15] = molecular target: Streptavidin (Streptomyces avidinii) (UniProt P22629); test: streptavidin binders on small-molecule microarray, primary screen, artefact control for SMM compound annotation, biophysical, 635/667 nm fluorescence (AID 1147); conditions: streptavidin binding, higher = more signal;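 also: signal reflects streptavidin binding to arrayed compounds as a control protein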
[16] = small-molecule binders of probe aInhba, primary screen, biochemical, small-molecule microarray, 635/667 nm fluorescence (AID 1148); conditions: higher = more signal;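 also: score merges 667nm spot fluorescence with signal-to-noise for antibody binding to printed compounds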
Torsin-1A (Homo sapiens) [17] = molecular target: Torsin-1A (Homo sapiens) (UniProt O14656); test: torsin A binders from cell lysate, primary screen, small-molecule microarray, wild-type, 635/667 nm (AID 1149); conditions: COS7 hTOR1A-WT lysate, 635 nm fluorescence, higher = more signal
Torsin-1A (Homo sapiens) [18] = molecular target: Torsin-1A (Homo sapiens) (UniProt O14656); test: small-molecule binders of mutant TOR1A in lysate, primary screen, cell lysate, small-molecule microarray, COS7 lysate, 635/667 nm fluorescence (AID 1150); conditions: COS7 hTOR1A mutant lysate, 635 nm fluorescence, higher = more signal;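 also: score pools 667 nm emission and signal to noise measuring lysate protein binding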
[19] = system: Sonic hedgehog protein (Shh); test: small-molecule binders of Shh protein, primary screen, biochemical, small-molecule microarray, 635/667 nm fluorescence (AID 1151); conditions: small-molecule microarray binding, 635 nm fluorescence; higher = more signal;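 also: Shh protein binding to compounds spotted on small-molecule microarray slides; score combines spot fluorescence intensity with signal-to-noise across triplicate slides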

Focal adhesion kinase 1 (Homo sapiens), sequence (Q05397 whole entry, looked up): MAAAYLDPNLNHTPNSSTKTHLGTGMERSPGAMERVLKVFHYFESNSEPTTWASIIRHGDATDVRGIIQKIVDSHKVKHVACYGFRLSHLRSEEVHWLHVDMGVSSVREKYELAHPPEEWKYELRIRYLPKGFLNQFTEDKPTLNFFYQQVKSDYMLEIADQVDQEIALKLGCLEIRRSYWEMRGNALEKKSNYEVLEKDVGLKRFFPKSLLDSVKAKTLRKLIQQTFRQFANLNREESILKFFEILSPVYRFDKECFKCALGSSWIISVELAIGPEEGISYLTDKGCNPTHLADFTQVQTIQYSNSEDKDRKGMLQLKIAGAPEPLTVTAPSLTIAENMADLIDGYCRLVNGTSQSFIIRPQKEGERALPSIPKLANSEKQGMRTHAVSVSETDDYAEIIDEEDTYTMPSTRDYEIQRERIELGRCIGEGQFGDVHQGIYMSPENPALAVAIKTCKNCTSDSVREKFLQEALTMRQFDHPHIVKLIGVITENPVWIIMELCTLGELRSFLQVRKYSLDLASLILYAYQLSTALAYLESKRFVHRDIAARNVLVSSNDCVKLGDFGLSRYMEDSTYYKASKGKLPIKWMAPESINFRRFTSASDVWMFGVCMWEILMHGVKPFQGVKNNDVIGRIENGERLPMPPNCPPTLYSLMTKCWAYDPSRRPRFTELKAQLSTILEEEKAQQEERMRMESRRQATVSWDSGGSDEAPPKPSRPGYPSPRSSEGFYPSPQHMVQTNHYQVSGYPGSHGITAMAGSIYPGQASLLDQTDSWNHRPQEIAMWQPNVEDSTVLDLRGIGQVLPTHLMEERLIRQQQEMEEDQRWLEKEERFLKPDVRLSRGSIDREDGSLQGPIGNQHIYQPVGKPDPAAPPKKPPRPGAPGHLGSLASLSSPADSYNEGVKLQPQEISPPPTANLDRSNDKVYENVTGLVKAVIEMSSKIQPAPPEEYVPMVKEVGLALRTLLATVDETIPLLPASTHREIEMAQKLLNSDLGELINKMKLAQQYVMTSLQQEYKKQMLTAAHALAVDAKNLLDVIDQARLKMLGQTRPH
Follistatin (Homo sapiens), sequence (P19883 whole entry, looked up): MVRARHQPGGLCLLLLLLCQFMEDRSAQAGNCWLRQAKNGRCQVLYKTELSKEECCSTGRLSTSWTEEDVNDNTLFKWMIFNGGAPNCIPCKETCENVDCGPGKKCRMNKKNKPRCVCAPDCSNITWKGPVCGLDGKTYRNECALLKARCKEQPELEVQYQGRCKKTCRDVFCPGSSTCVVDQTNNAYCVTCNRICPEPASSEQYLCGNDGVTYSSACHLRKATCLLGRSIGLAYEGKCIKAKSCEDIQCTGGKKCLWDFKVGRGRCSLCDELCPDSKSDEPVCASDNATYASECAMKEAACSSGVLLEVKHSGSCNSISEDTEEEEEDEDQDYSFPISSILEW
Fibroblast growth factor 2 (Homo sapiens), sequence (P09038 whole entry, looked up): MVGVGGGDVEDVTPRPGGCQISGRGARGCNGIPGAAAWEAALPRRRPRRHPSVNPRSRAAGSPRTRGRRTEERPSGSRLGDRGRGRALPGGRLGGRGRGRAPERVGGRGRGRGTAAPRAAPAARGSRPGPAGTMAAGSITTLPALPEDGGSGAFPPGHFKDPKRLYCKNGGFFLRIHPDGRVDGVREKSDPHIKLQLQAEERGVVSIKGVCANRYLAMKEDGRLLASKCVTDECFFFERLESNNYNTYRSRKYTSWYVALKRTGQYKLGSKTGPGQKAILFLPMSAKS
Streptavidin (Streptomyces avidinii), sequence (P22629 whole entry, looked up): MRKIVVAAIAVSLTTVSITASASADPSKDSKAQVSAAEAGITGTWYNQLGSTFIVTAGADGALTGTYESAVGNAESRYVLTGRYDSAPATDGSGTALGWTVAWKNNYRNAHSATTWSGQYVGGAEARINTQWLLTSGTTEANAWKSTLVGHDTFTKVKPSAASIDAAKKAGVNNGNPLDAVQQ
Torsin-1A (Homo sapiens), sequence (O14656 whole entry, looked up): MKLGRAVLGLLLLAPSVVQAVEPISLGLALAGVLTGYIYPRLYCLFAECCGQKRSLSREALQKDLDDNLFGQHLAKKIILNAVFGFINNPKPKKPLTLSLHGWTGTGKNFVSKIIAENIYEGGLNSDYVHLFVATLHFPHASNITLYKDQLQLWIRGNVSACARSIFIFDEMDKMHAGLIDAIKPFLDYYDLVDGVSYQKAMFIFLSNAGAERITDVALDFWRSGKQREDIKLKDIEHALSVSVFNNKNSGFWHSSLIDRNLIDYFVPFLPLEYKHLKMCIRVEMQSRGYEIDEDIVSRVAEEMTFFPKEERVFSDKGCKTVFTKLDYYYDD
Luciferin 4-monooxygenase (Photinus pyralis), sequence (P08659 whole entry, looked up): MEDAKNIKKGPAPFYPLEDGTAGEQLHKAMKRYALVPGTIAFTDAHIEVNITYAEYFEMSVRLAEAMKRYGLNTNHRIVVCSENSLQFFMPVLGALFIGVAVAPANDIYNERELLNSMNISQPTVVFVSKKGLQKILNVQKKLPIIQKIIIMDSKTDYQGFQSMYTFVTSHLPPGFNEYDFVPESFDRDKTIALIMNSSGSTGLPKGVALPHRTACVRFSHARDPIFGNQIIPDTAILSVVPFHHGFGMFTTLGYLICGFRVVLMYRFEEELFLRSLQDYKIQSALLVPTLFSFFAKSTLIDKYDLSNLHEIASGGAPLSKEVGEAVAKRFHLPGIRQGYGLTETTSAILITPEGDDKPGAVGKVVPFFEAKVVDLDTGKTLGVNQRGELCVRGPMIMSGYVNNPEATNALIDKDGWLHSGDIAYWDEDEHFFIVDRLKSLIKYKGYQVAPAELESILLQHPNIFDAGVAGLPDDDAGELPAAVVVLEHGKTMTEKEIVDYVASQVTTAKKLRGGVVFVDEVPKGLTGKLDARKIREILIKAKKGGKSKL

Row | Structure (SMILES) | composite z-score [1] | composite z-score [2] | composite z-score [3] | composite z-score [4] | composite z-score [5] | composite z-score [6] | z-score [7] | composite z-score (Lefty1) | composite z-score [8] | z-score [9] | composite z-score [10] | z-score [11] | z-score [12] | z-score [13] | z-score [14] | composite z-score [15] | composite z-score [16] | composite z-score (Torsin-1A (Homo sapiens) [17]) | composite z-score (Torsin-1A (Homo sapiens) [18]) | composite z-score [19]
1 | CCCC[C@H]1OB(O)C[C@H]2C1=C(C)C[C@H]1C(=O)N(C)C(=O)[C@H]12 | -0.0755 | 0.739 | 0.248 | 0.615 | 0.931 | 1.31 | 0.445 | 0.794 | 0.556 | -0.769 (inactive) | 0.224 | 0.0813 (inactive) | -0.0729 (inactive) | -0.237 (inactive) | 1.23 (inactive) | -0.174 | -0.0221 | 0.697 | -0.102 | 0.948
2 | O=C1O[C@@H](c2ccccc2)[C@@H](c2ccccc2)N2[C@@H](c3ccc(OCCO)cc3)[C@]3(C(=O)Nc4ccc(C#CCCO)cc43)[C@@H](C(=O)N3CCCCCCC3)[C@H]12 | 1.86 | 1.17 | 0.782 | 0.965 | 1.39 | 0.585 | -0.287 | 1.56 | 1.35 | -1.62 (inactive) | 0.825 | -1.11 (inactive) | -0.928 (inactive) | -0.168 (inactive) | 0.0629 (inactive) | 2.31 | 1.75 | 0.782 | 1.31 | 1.59
3 | CCCCCCc1nc(CCCc2cc3c(c(CCCCCC)n2)[Si](C(C)C)(C(C)C)O[C@H]3c2ccccc2)cc2c1[Si](C(C)C)(C(C)C)O[C@H]2c1ccccc1 | -0.246 | -0.526 | -0.43 | -1.19 | 0.385 | -0.0811 | 0.669 | 0.778 | -0.0778 | 0.733 (inactive) | -0.0661 | -0.636 (inactive) | 0.182 (inactive) | -0.0106 (inactive) | -0.222 (inactive) | 0.0479 | -0.0972 | -0.285 | -0.0949 | 0.406
4 | COCCCNC(=O)[C@]1(Cc2ccccc2)N=C(c2ccc(OCCCO)cc2)O[C@@H]1c1ccccc1 | 1.26 | 1.23 | 1.03 | 0.99 | 0.355 | 0.827 | 0.549 | -0.334 | 1.09 | -0.515 (inactive) | 0.424 | -2.94 (inactive) | -0.0581 (inactive) | 0.423 (inactive) | -1.36 (inactive) | 0.661 | 0.142 | 0.445 | 0.992 | -0.521
5 | CCOC(=O)NN=C1C[C@@H](O)[C@@H](O)[C@@H]2[C@@H]3C(=O)N(C4CCCCC4)C(=O)[C@@H]3CC[C@@H]12 | 0.327 | -0.18 | 0.287 | 0.5 | 0.267 | 0.365 | 0.497 | 0.319 | 0.0034 | -0.182 (inactive) | 0.133 | 0.392 (inactive) | 0.471 (inactive) | 0.16 (inactive) | 0.366 (inactive) | 0.132 | -0.0987 | 0.597 | 0.726 | 0.0717
6 | C=C(/C(=C/C[C@H](OC(C)=O)c1ccc(OCCO)cc1)c1cnc2ccccc2c1)C(C)C | 0.888 | 1.19 | -0.0763 | 0.921 | 1.45 | 1.31 | 0.414 | 1.48 | 0.585 | -0.477 (inactive) | 0.826 | -2.51 (inactive) | -1.37 (inactive) | 2.06 (inactive) | -0.586 (inactive) | 0.868 | -0.108 | 0.55 | 1 | 2.21
7 | CC[C@@H](c1ccccc1)n1c(=O)n2n(c1=O)[C@H]1[C@H](O)[C@@H]3O[C@@H]3C(=NOCC=C(C)CCC=C(C)C)[C@H]1CC2 | 0.592 | 1.1 | 0.301 | 0.417 | 0.708 | 0.55 | 0.0549 | 1.25 | 0.359 | -0.726 (inactive) | 0.33 | -1.53 (inactive) | 0.0433 (inactive) | 1.07 (inactive) | 0.889 (inactive) | -0.124 | -0.0963 | 0.216 | 0.366 | 1.88
8 | C[C@@H]1CCC2C(=O)N(Cc3ccccc3)C[C@@H](O)CN2[C@H]1c1ccc(Br)cc1 (stereo not given in full) | 0.737 | 0.0101 | -0.24 | 0.909 | 0.49 | 0.425 | 1.89 | 0.399 | 0.623 | -1.86 (inactive) | -0.412 | -2.02 (inactive) | -1.54 (inactive) | 2.28 (inactive) | -0.284 (inactive) | 0.398 | -0.0719 | 0.866 | 1.42 | 0.228
9 | CCCC[C@@H](O)C1=C(C)C[C@H]2C(=O)N(Cc3ccccc3)C(=O)[C@H]2[C@H]1CO | 0.314 | 0.0359 | -0.0945 | -0.0897 | 0.438 | 0.828 | 0.923 | 0.492 | -0.423 | -0.467 (inactive) | -0.0299 | -0.295 (inactive) | -0.665 (inactive) | 1.29 (inactive) | 0.342 (inactive) | -0.451 | -0.0986 | 0.149 | -0.21 | 0.572
10 | CCc1cc2c(nc1CC)CCN(CCC(C)=NOC[C@@H](O)COCc1ccco1)C2 | 1.31 | -0.952 | -0.439 | -0.19 | 1.47 | 1.53 | 1.69 | 1.53 | 0.182 | -0.85 (inactive) | 0.391 | -0.112 (inactive) | 0.132 (inactive) | 2.16 (inactive) | 0.785 (inactive) | 0.536 | 0.149 | 3.95 | 3.64 | 2.31
